Measured values reported in PubChem BioAssay (NCI).
“And” between values parts separate entries of the source, which are not always exact repeats. Equal values may be shown once. This is part of a sample that, as a whole, favours compounds with a hit. Of some 83,000 tested, about 20% had one in any assay.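 Note: values are percent growth. 100 is the growth of untreated cells, values between 100 and 0 indicate rising inhibition; between -100 and 0 indicates cell death.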 A number with no mark means an inactive call. The source made the active and inactive calls. The calls were made as follows: active = growth percent below 10; inactive = the rest.

Key:
Experiment in all cases: NCI-60 one-dose screen, 48 h (100 = growth as untreated, 0 = no growth, -100 = all killed)
T-47D breast = test system: T-47D breast
BT-549 breast = test system: BT-549 breast
MDA-MB-435 melanoma = test system: MDA-MB-435 melanoma
SW-620 colon = test system: SW-620 colon
MCF7 breast = test system: MCF7 breast
HCT-116 colon = test system: HCT-116 colon
HCC-2998 colon = test system: HCC-2998 colon
KM12 colon = test system: KM12 colon

Q: How did the growth (T-47D breast; 10 µM unless noted) turn out when S=c1nc[nH]c2nc[nH]c12 was run?
A: 18.6%

Q: And the growth (BT-549 breast; 10 µM)?
A: 62%

Q: And the growth (BT-549 breast; 50 µM)?
A: 64.4%

Q: What about the growth (MDA-MB-435 melanoma; 10 µM) of the same compound?
A: 15.3%

Q: What about the growth (MDA-MB-435 melanoma; 50 µM) of the same compound?
A: 13.8%

Q: And the growth (SW-620 colon; 10 µM)?
A: 34.6%

Q: What about the growth (SW-620 colon; 50 µM) of the same compound?
A: 21.5%

Q: What about the growth (MCF7 breast; 10 µM) of the same compound?
A: 10.7%

Q: And the growth (MCF7 breast; 50 µM)?
A: 6.35% (active)

Q: What about the growth (MCF7 breast; 750 µM) of the same compound?
A: 4.16% (active) and -35.5% (active)

Q: What about the growth (HCT-116 colon; 10 µM) of the same compound?
A: 19.2%

Q: What about the growth (HCT-116 colon; 50 µM) of the same compound?
A: 28.3%

Q: What about the growth (HCC-2998 colon; 10 µM) of the same compound?
A: 23.2%

Q: What about the growth (HCC-2998 colon; 50 µM) of the same compound?
A: 31%

Q: What about the growth (KM12 colon; 10 µM) of the same compound?
A: 35.4%

Q: What about the growth (KM12 colon; 50 µM) of the same compound?
A: 14.9%

Q: Which results are given for O=C(/C=C/C=C/c1ccc2c(c1)OCO2)N1CCCCC1?
A: growth (T-47D breast; 10 µM unless noted): 90.8% and 103%; growth (BT-549 breast; 10 µM unless noted): 108%; growth (MDA-MB-435 melanoma; 10 µM unless noted): 98.9% and 104%; growth (SW-620 colon; 10 µM unless noted): 106% and 101%; growth (MCF7 breast; 10 µM unless noted): 101% and 82.8%; growth (HCT-116 colon; 10 µM unless noted): 103% and 98.1%; growth (HCC-2998 colon; 10 µM unless noted): 102% and 130%

Q: COc1cc2c(cc1O)C(=O)CCCC2 was tested. Which growth (T-47D breast; 10 µM unless noted) did it give?
A: 94.8%

Q: And the growth (BT-549 breast; 10 µM unless noted)?
A: 78%

Q: What about the growth (MDA-MB-435 melanoma; 10 µM unless noted) of the same compound?
A: 99.2%

Q: What about the growth (SW-620 colon; 10 µM unless noted) of the same compound?
A: 92.9%

Q: And the growth (MCF7 breast; 10 µM unless noted)?
A: 91.2%

Q: And the growth (HCT-116 colon; 10 µM unless noted)?
A: 99.2%

Q: And the growth (HCC-2998 colon; 10 µM unless noted)?
A: 74.7%

Q: Which growth (T-47D breast; 10 µM unless noted) does the source give for C#CCOC(=O)C(N)CS (stereo unspecified) here?
A: 119%

Q: And the growth (BT-549 breast; 10 µM unless noted)?
A: 108%

Q: And the growth (MDA-MB-435 melanoma; 10 µM unless noted)?
A: 96.6%

Q: And the growth (SW-620 colon; 10 µM unless noted)?
A: 97.1%

Q: And the growth (MCF7 breast; 10 µM)?
A: 93%

Q: What about the growth (MCF7 breast; 100 µM) of the same compound?
A: 90.4% and 76.4%

Q: And the growth (HCT-116 colon; 10 µM unless noted)?
A: 101%

Q: What about the growth (HCC-2998 colon; 10 µM unless noted) of the same compound?
A: 107%

Q: And the growth (KM12 colon; 10 µM unless noted)?
A: 102%

Q: Which growth (T-47D breast; 10 µM unless noted) does the source give for COc1cc(Cl)ccc1C here?
A: 94.9%

Q: What about the growth (BT-549 breast; 10 µM unless noted) of the same compound?
A: 102%

Q: And the growth (MDA-MB-435 melanoma; 10 µM unless noted)?
A: 102%

Q: And the growth (SW-620 colon; 10 µM unless noted)?
A: 52.8%

Q: And the growth (MCF7 breast; 10 µM unless noted)?
A: 56.8%

Q: And the growth (HCT-116 colon; 10 µM unless noted)?
A: 59%

Q: What about the growth (HCC-2998 colon; 10 µM unless noted) of the same compound?
A: 105%

Q: For OC1CCCN(Cc2ccccc2)C1 (stereo unspecified), which growth (T-47D breast; 10 µM unless noted) is on record?
A: 94.9%

Q: What about the growth (BT-549 breast; 10 µM unless noted) of the same compound?
A: 112%

Q: And the growth (MDA-MB-435 melanoma; 10 µM unless noted)?
A: 107%

Q: And the growth (SW-620 colon; 10 µM unless noted)?
A: 107%

Q: What about the growth (MCF7 breast; 10 µM unless noted) of the same compound?
A: 102%

Q: What about the growth (HCT-116 colon; 10 µM unless noted) of the same compound?
A: 103%

Q: And the growth (HCC-2998 colon; 10 µM unless noted)?
A: 116%

Q: Which results are given for COc1ccc(CCNC(=S)NN)cc1OC?
A: growth (T-47D breast; 10 µM unless noted): 98.8%; growth (BT-549 breast; 10 µM unless noted): 118%; growth (MDA-MB-435 melanoma; 10 µM unless noted): 111%; growth (SW-620 colon; 10 µM unless noted): 99%; growth (MCF7 breast; 10 µM unless noted): 93.9%; growth (HCT-116 colon; 10 µM unless noted): 84.2%; growth (HCC-2998 colon; 10 µM unless noted): 88.8%

Q: What does the source list for O=c1ccn2c(n1)OC1CC2OC1COC(c1ccccc1)(c1ccccc1)c1ccccc1 (stereo unspecified)?
A: growth (T-47D breast; 10 µM): 109%; growth (T-47D breast; 100 µM): 102%; growth (BT-549 breast; 10 µM): 123%; growth (BT-549 breast; 100 µM): 88.4%; growth (MDA-MB-435 melanoma; 10 µM): 103%; growth (MDA-MB-435 melanoma; 100 µM): -4.08% (active); growth (SW-620 colon; 10 µM): 108%; growth (SW-620 colon; 100 µM): 90.4%; growth (MCF7 breast; 10 µM): 95.4%; growth (MCF7 breast; 100 µM): 46.7%; growth (HCT-116 colon; 10 µM): 101%; growth (HCT-116 colon; 100 µM): 40.1%; growth (HCC-2998 colon; 10 µM): 106%; growth (HCC-2998 colon; 100 µM): 100%; growth (KM12 colon; 10 µM): 117%; growth (KM12 colon; 100 µM): 96.3%

Q: How did the growth (T-47D breast; 10 µM) turn out when CS/C(=C\c1ccc(C(=O)c2ccc(C)cc2)n1C)S(C)=O (stereo unspecified) was run?
A: 79.7%

Q: And the growth (T-47D breast; 100 µM)?
A: 47.6%

Q: And the growth (BT-549 breast; 10 µM)?
A: 102%

Q: And the growth (BT-549 breast; 100 µM)?
A: 47.4%

Q: What about the growth (MDA-MB-435 melanoma; 10 µM) of the same compound?
A: 50.1%

Q: What about the growth (MDA-MB-435 melanoma; 100 µM) of the same compound?
A: 26.9%

Q: And the growth (SW-620 colon; 10 µM)?
A: 101%

Q: And the growth (SW-620 colon; 100 µM)?
A: 97.4%

Q: And the growth (MCF7 breast; 10 µM)?
A: 89.6%

Q: What about the growth (MCF7 breast; 100 µM) of the same compound?
A: 70.7%

Q: What about the growth (HCT-116 colon; 10 µM) of the same compound?
A: 97.1%

Q: What about the growth (HCT-116 colon; 100 µM) of the same compound?
A: 70.9%

Q: What about the growth (HCC-2998 colon; 10 µM) of the same compound?
A: 95.9%

Q: And the growth (HCC-2998 colon; 100 µM)?
A: 87.2%

Q: And the growth (KM12 colon; 10 µM)?
A: 94.3%

Q: What about the growth (KM12 colon; 100 µM) of the same compound?
A: 72.8%

Q: Which results are given for COC(=O)CCOc1ccccc1?
A: growth (T-47D breast; 10 µM unless noted): 103%; growth (BT-549 breast; 10 µM unless noted): 91.7%; growth (MDA-MB-435 melanoma; 10 µM unless noted): 109%; growth (SW-620 colon; 10 µM unless noted): 107%; growth (MCF7 breast; 10 µM unless noted): 89.3%; growth (HCT-116 colon; 10 µM unless noted): 103%; growth (HCC-2998 colon; 10 µM unless noted): 91%

Q: With CCN(CC)CCNC(=O)c1ccc(NCN2C(=O)NC(c3ccccc3)(c3ccccc3)C2=O)cc1 as the compound, how does the growth (T-47D breast; 10 µM unless noted) read?
A: 117% and 95.2%

Q: What about the growth (BT-549 breast; 10 µM unless noted) of the same compound?
A: 107% and 120%

Q: And the growth (MDA-MB-435 melanoma; 10 µM unless noted)?
A: 94.6% and 103%

Q: And the growth (SW-620 colon; 10 µM unless noted)?
A: 105% and 106%

Q: And the growth (MCF7 breast; 10 µM unless noted)?
A: 98.4% and 94.6%

Q: And the growth (HCT-116 colon; 10 µM unless noted)?
A: 104% and 95.1%

Q: What about the growth (HCC-2998 colon; 10 µM unless noted) of the same compound?
A: 102% and 125%
